Laboratory results from the supplement of paper PMC3334620.
Whole data set: some 33,000 sequences, median “E-score (-0.5 to 0.5)” near -0.012, cut for the highest 2% near 0.29. Shown is part of a subset that was picked to be rich in the highest values.

The sequences below were run against T1, Ybr033w (UniProt P38073) (assay: PBM E-score (8-mer binding enrichment) (E-score (-0.5 to 0.5)); higher = stronger / more preferred TF binding). Settings: protein concentration: 200 nM; construct: GST-full length.
T1 sequence: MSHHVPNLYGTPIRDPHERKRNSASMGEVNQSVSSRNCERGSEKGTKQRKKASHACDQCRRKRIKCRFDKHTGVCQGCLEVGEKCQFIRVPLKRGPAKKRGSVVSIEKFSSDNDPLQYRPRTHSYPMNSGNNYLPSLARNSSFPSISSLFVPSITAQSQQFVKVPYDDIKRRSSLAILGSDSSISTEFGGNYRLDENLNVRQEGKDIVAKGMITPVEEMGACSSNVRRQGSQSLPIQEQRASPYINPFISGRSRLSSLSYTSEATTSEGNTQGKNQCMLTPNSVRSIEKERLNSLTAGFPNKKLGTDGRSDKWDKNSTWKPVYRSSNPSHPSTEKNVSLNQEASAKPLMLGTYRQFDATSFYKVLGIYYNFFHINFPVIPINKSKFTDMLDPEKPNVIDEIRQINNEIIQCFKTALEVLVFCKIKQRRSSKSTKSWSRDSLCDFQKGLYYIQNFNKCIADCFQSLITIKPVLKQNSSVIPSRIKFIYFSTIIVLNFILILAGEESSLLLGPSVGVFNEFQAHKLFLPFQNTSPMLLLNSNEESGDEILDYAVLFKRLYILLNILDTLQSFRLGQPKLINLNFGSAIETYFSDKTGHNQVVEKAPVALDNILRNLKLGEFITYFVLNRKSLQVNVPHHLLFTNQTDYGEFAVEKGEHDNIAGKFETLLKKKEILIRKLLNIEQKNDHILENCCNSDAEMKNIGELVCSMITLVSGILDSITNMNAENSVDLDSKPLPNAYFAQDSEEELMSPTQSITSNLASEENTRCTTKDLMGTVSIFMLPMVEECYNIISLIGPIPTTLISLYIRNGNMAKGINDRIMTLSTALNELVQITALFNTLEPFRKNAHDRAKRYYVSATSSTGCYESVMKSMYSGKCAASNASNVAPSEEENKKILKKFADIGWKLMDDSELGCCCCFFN
Summary of the method: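 Masliner-normalised scans of fluorescent anti-GST signal were the basis for scoring. That signal came from GST-tagged yeast transcription factors applied at about 100-200 nM to double-stranded universal all-10-mer Agilent arrays on fresh or once-stripped slides. Each ungapped eight-base word, pooled with its reverse complement, received an E-score from the Universal PBM Analysis Suite.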

Row | Sequence | PBM E-score
1 | ATCCTGGC | -0.0209
2 | CCGCTCAG | -0.111
3 | GAATTGAC | 0.00537
4 | AAAGAGCC | -0.112
5 | GCAAAGTA | 0.113
6 | AAATTAAG | 0.144
7 | AAAATTAT | 0.358
8 | CGCTCTGC | -0.0367
9 | TCTTGAAA | 0.319
10 | ATAAATTG | 0.365
11 | CAGGAGGC | -0.202
12 | AGTAGTTG | 0.176
13 | GCGATACA | 0.0586
14 | AGATTAAG | 0.214
15 | AATGATCC | 0.421
16 | ACGATAAT | 0.163
17 | CTTAATTC | 0.257
18 | AGTTAATA | 0.336
19 | ACACCTGA | -0.0619
20 | ACTAAATA | 0.322
21 | CAATATAG | 0.115
22 | AACAACTA | 0.147
23 | CAAAATTG | 0.0527
24 | CTGGAGAA | -0.115
25 | CTTTAAAA | 0.2
26 | AAGGCCTC | -0.21

Row | Sequence | PBM E-score
27 | AGCGGCAT | 0.0383
28 | CCTACCGC | -0.292
29 | ACTTGGAC | 0.127
30 | GGGGCCAA | -0.123
31 | GGTGGAAA | -0.00937
32 | CGCGATCA | 0.0933
33 | CCCGGTTC | -0.0468
34 | GATTGTTA | 0.0997
35 | CACCCCAG | 0.0316
36 | AACTCTCT | 0.0664
37 | GAGCGCAA | -0.0711
38 | AATTTCCG | 0.325
39 | TACTAATA | 0.185
40 | AAAGCTAG | 0.103
41 | CAATTTTA | 0.217
42 | ATCTACGC | 0.0459
43 | CTTTTCGC | 0.241
44 | ATTATATG | 0.289
45 | AATAAAAG | 0.0821
46 | GGTATTTA | 0.125
47 | AGATAGGA | 0.00058
48 | AACAATAT | 0.375
49 | CTCGCAAC | -0.052
50 | CTTATCCA | 0.0666
51 | CCAATCAA | 0.075
52 | GATTATCA | 0.19

Row | Sequence | PBM E-score
53 | CGTATAGC | -0.0573
54 | GTATTCCA | -0.0248
55 | AATATACA | 0.316
56 | AAAATTAA | 0.308
57 | CGCGAGTC | -0.0881
58 | GTAGATTA | 0.216
59 | CGCTACTA | 0.218
60 | CAGTGCCG | -0.105
61 | GAAATTAC | 0.255
62 | ATACCTAA | 0.316
63 | GATTTTCC | 0.416
64 | GTCCTTGA | -0.0584
65 | ATTCTCCC | 0.14
66 | AATAGGAC | 0.0355
67 | CTCACGGC | -0.261
68 | AACTACTG | 0.126
69 | ATCAGAAA | 0.044
70 | GACTTTAC | 0.03
71 | CCTGAGCA | -0.075
72 | GGAACAAC | 0.454
73 | AATCCGCA | 0.119
74 | CCGTTGCG | -0.192
75 | CATATGCA | 0.0648
76 | AGCCCTCG | -0.314
77 | CGTCCACG | -0.133
78 | AACCTGCC | -0.0858

Row | Sequence | PBM E-score
79 | AAATACTA | 0.224
80 | GATTTCAA | 0.174
81 | TCGGAAAA | 0.424
82 | AATTATCG | 0.308
83 | CAAAAATC | 0.236
84 | ATATTACA | 0.256
85 | AAGTACTG | 0.112
86 | GTAATATA | 0.299
87 | ATGTTCCA | 0.332
88 | ATAATAAC | 0.159
89 | GATCTGCA | -0.215
90 | ATTAAATA | 0.33
91 | TACCTTGA | 0.0473
92 | AATCTTCA | 0.318
93 | CTAATATC | 0.196
94 | CTCGTCTA | -0.0771
95 | CAGATATG | -0.0501
96 | TACTGGCA | -0.0764
97 | ACTTGTTC | 0.25
98 | AATTGTCA | 0.139
99 | CCGCGCAC | -0.0688
100 | AATATTGC | 0.223
101 | GATATATA | 0.289
102 | CAAATAAC | 0.214
103 | AATTTATG | 0.317
104 | TTAATTAA | 0.241

Row | Sequence | PBM E-score
105 | CCGCCTGA | -0.172
106 | TCGTTGAA | 0.122
107 | ACGGATAA | 0.276
108 | GATGATCC | 0.4
109 | CGGGGGAG | -0.329
110 | AAGCCACA | -0.0702
111 | ATCTATTC | 0.132
112 | CAATGATC | 0.0568
113 | AACTAATT | 0.293
114 | AAGTGAAA | 0.29
115 | AAATATTA | 0.211
116 | ATTGTGGA | 0.153
117 | TATCTCAA | 0.32
118 | CATTAATA | 0.321
119 | ACTAATAC | 0.228
120 | CTATCAGA | -0.0376
121 | ATTAAACA | 0.312
122 | ACATCGCT | -0.101
123 | ATGTTAAA | 0.289
124 | GAATTTCC | 0.343
125 | AAGAGGGG | -0.226
126 | AATAATTA | 0.372
127 | AGGATTCA | 0.114
128 | ATTAACCC | 0.237
129 | TCTCGACA | 0.0966
130 | CGATGAAC | -0.00159

Row | Sequence | PBM E-score
131 | CGGGTGCC | -0.151
132 | GTAATTTA | 0.218
133 | GACATATA | 0.185
134 | ACACCGTC | -0.0477
135 | CCACCCTC | -0.0745
136 | AAGTATAA | 0.152
137 | AAATGTTA | 0.149
138 | GCGGGACA | -0.243
139 | CATTATCC | 0.224
140 | AGAACTAT | 0.275
141 | ATTAAAGA | 0.327
142 | AGGATAAA | 0.427
143 | AAGTAATG | 0.141
144 | ATCATTTC | 0.258
145 | ATATATTA | 0.306
146 | CATTCCGA | 0.15
147 | TAATAAGA | 0.184
148 | ATATTAAT | 0.314
149 | ACCTGGGC | -0.362
150 | ACCGACAG | -0.135
151 | ACAATATA | 0.264
152 | CATCTTCC | 0.0897
153 | CAAGAGGC | -0.144
154 | TACAAGCA | 0.189
155 | ACGATTTA | 0.36
156 | CTATATTC | 0.215

Row | Sequence | PBM E-score
157 | ATTCCACG | -0.0625
158 | AGAACAGG | -0.125
159 | CCTTGGCC | -0.318
160 | GGACAGAC | -0.174
161 | AATACTCG | 0.22
162 | TATATAAA | 0.282
163 | CGCTCCTA | -0.101
164 | TCTCTGCA | -0.162
165 | CGATAAAA | 0.14
166 | AAGCGACG | -0.285
167 | CGTAATAA | 0.154
168 | TATACAAA | 0.356
169 | ACTAACCC | 0.0277
170 | ATCCGCTC | -0.102
171 | ATAGCGGC | -0.106
172 | ACCCTTCA | -0.0354
173 | CATTAAAG | 0.147
174 | AGGAATCG | 0.116
175 | CCCCTTCG | -0.317
176 | CAACCGAC | 0.107
177 | CACTTTTA | 0.0413
